Compound activity deposited in PubChem BioAssay by several laboratories.
Most compounds without a hit are left out; they make up all but 27% or so of the library.
CYP2C19 activ: cytochrome P450 2C19 (human) activation | activation factor at 5 µM | recombinant CYP2C19, luciferin-H EGE luminescence; active compounds read high; 0 = fully inhibited enzyme, 1 = untreated enzyme | 96,000 tested, under 10 active | P33261 | AID 1025;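 active = activation factor of at least 2 at 5 µM in the primary screen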;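 note: 0 = wells with 2.5 mM tranylcypromine and 1 = vehicle-only wells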
Target sequence (P33261 whole entry, looked up): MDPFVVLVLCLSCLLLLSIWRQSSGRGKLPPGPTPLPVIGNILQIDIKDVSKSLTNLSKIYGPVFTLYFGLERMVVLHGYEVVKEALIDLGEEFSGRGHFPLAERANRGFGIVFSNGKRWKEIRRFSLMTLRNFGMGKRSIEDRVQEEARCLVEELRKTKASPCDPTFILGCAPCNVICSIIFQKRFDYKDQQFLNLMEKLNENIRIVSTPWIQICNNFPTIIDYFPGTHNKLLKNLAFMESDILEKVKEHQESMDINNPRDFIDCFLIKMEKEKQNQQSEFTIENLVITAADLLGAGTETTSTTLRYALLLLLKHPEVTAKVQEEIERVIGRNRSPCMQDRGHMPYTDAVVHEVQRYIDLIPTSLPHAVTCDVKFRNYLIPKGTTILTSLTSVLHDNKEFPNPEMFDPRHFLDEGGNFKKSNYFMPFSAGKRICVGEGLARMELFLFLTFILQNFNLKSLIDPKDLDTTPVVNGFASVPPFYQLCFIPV
CYP2C9 activ: increases human cytochrome P450 2C9 activity; P11712; activation factor at 5 µM; recombinant CYP2C9, luciferin-H conversion, luminescence; active compounds read high; factor 1 = untreated enzyme, 0 = blocked; 96,000 tested, 1.4% active;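 active = activation factor of 2 or more for CYP2C9 at a 5 µM dose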;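 note: 0 = sulfaphenazole-blocked wells and 1 = vehicle-only wells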
Cav32 inh: inhibitors of human Cav3.2 T-type calcium channel. Cav3.2-expressing cells, Fluo-4 calcium fluorescence FDSS; active compounds read low. 100,000 tested, 4% active. B-score at 10 µM. O95180;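 active = single-dose well whose peak fluorescence ratio is a statistical outlier from its plate by either plate-standardised score or position-corrected B-score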
CYP2C19 inh: human CYP2C19 inhibition; P33261; 96,000 tested, 21% active; inhibition, % at 5 µM; CYP2C19 Supersomes, luciferin-H EGE luminescence, 30 min;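 active = CYP2C19 inhibition above a set limit at 5 µM in the primary screen, cut at about 50% in these data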;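 note: plate controls were negative control wells for no effect and 2.5 mM tranylcypromine positive control for full effect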
CYP2C9 inh: human CYP2C9 inhibition | P11712 | CYP2C9 Supersomes, luciferin-H conversion, luminescence | inhibition, % at 5 µM | 96,000 tested, 20% active | AID 777;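 active = blocking of liver enzyme CYP2C9 beyond about 50% at 5 µM, limit read from the data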
An asterisk follows results filed as active; x = no result given.

SMILES	CYP2C19 activ	CYP2C9 activ	Cav32 inh	CYP2C19 inh	CYP2C9 inh
COc1ccc(-c2nnc(-c3ccc(Br)o3)o2)cc1OC	0.4	0.7	-0.00735	55.9*	31.3
O=S(=O)(c1ccccc1)N1CCN(Cc2ccccc2C(F)(F)F)CC1	0.1	0.2	-3.6	93.8*	82.6*
Cc1nccn1-c1ncnc2sc3c(c12)CCCC3	0.8	0.9	0.873	22.5	5.1
COc1cccc(-n2c(SCC(=O)NCCc3ccccc3)nnc2-c2ccoc2C)c1	0	0.1	-8.05*	98.1*	87.7*
COC(=O)c1ccc(OCC(O)CN2C(=O)NC(C)(C)C2=O)cc1 (stereo not drawn)	0.6	0.9	0.0524	38.3	14.1
COC(=O)CSc1cc(C(=O)c2nccn2C)c2ccccc2n1	0.2	0.5	-0.0227	81.7*	52.2*
Cc1nn(Cc2ccccc2Cl)c(C)c1C(=O)Nc1nnc(C2CC2)s1	0.8	0.5	-0.725	16.2	50.6*
CCC(=O)Oc1ccc(-c2nc(-c3cccnc3)no2)cc1	0.3	0.3	1.34	67.8*	69.5*
Cc1cccc(C(=O)OCc2cnc(Cl)s2)c1	0.8	1	-0.27	17.1	0.3
OC(CN1CCCCC1)Cn1c(C(F)(F)F)nc2ccccc21 (stereo not drawn)	1	1.1	0.774	-2.4	-12.3
CCOC(=O)C(NC(=O)Nc1ccccc1)(OCC)C(F)(F)F (stereo not drawn)	0.5	0.8	0.406	50.3*	19.9
CCOC(=O)N1CCN(S(=O)(=O)c2cc(C)c(C)cc2C)CC1	x	x	-0.00286	x	x
N/N=c1\sc2ccccc2n1-c1ccccc1	0.6	0.9	-1.4	35.8	10.3
COc1cc2c(cc1OC)C1=C(C#N)CC/C(=N\S(=O)(=O)c3cccc(Cl)c3)N1CC2	0.7	0.4	-0.77	27.3	62.9*
CCCn1c(N)c(C(=O)CN2CCN(S(=O)(=O)c3cccs3)CC2)c(=O)[nH]c1=O	0.9	0.9	0.132	10.4	12.1
Cc1cccc(C)c1NC(=O)/C(=C/c1ccco1)c1ccccc1	0.6	0.3	-8.61*	43.3	69.6*
CCCCN(CC)C(=O)Cn1ncc2c1-c1cc(C)ccc1OC2	0.2	0.3	-0.445	77.4*	70.3*
Cc1ccccc1NC(=O)Cc1nnc(SCC(=O)c2ccc(Br)cc2)n1C	0.6	0.7	0.536	35.8	28.2
O=C(O)c1c(-c2ccccc2)c2oc3ccccc3c2[nH]c1=O	1.1	1	0.532	-13.2	-3.9
CCOC(=O)C(NCc1ccco1)(NC(=O)c1ccccc1)C(F)(F)F (stereo not drawn)	0.2	0.6	1.12	75.9*	43.6
COc1ccc(-c2csc(N(CC3CCCO3)C(=O)c3ccco3)n2)cc1 (stereo not drawn)	1.1	1	-1.01	-6.5	-0.7
C[C@@H](C(=O)NCCc1c[nH]c2ccccc12)[C@H]1C[C@]1(C)[C@H](NC(=O)OCc1ccccc1)c1ccccc1	x	x	-1.78	x	x
CCN(CC)c1ccc(C2CC(=O)Nc3cc(OC)c(OC)cc32)cc1 (stereo not drawn)	0.6	0.6	0.34	39.1	39.1
COc1ccc(-c2noc(CCC(=O)NCCN3CCN(c4ccccc4F)CC3)n2)cc1	0.6	0.3	-1.52	44.6	68.6*
OCc1nc2ccccc2n1CCCOc1ccc(Br)cc1	0.5	0.7	-1.65	49.3	26.1
SMILES	CYP2C19 activ	CYP2C9 activ	Cav32 inh	CYP2C19 inh	CYP2C9 inh
CCn1c(SCC(=O)Nc2cc(OC)ccc2OC)nnc1C1CCCCC1	0.3	1.1	0.679	69.0*	-11.1
COC(=O)c1ccc(CSc2nnc(-c3ccncc3)n2Cc2ccccc2)o1	0.1	0.3	2.01	87.2*	74.2*
COc1ccc(-c2nc(NC(=O)c3cc(C(C)(C)C)nn3C)sc2C)cc1	0.9	1.7	-2.63	6.1	-67.5
COc1cc(C)c(S(=O)(=O)N2CCCC2)cc1C	0.1	1.5	0.00461	88.3*	-45.8
O=C(NCCCn1ccnc1)C(Cc1ccc([N+](=O)[O-])cc1)N1C(=O)c2ccccc2C1=O (stereo not drawn)	x	x	0.0392	x	x
COc1ccc(S(=O)(=O)NCc2ccc3c(c2)OCO3)cc1C	0	0.8	-1.91	99.9*	24.0
CCOc1cc2[nH]c(=O)n(CCC(=O)N3CCN(c4ccccc4OC)CC3)c(=O)c2cc1OCC	0.8	0.3	0.422	20.2	67.2*
COC(=O)c1ccc(NS(=O)(=O)c2cc(C)ccc2OC)cc1	0.9	0.4	-1.87	12.7	55.4*
Cc1cc(NC(=O)Cn2cc(C(F)(F)F)cc(Cl)c2=O)no1	x	x	-1.08	x	x
CCOC(=O)C1=C(CC)OC(N)=C(C#N)C1c1cccs1 (stereo not drawn)	0.5	0.6	0.302	53.3*	44.8
c1ccc(OCc2nn3c(C4CCCCC4)nnc3s2)cc1	0.9	0.5	-1.19	13.5	51.3*
Cc1ccc(N2CC(C(=O)Nc3ccncc3)CC2=O)cc1 (stereo not drawn)	0	0	0.118	97.6*	98.6*
COc1ccc(Cl)cc1NC(=O)CCc1ccccc1	0.2	3*	-4.59*	82.9*	-204.7
CCn1nc(C(=O)Nc2cccc3ccccc23)c(Cl)c1Cl	0.6	0.9	-5.71*	35.4	12.5
CCOC(=O)N1CCN(C(=O)CSc2nnc(-c3cc(OC)ccc3OC)o2)CC1	x	x	1.85	x	x
CCN(CC)c1nc(N)c2c(N)nc3c(c2c1C#N)CC(c1ccccc1)O3 (stereo not drawn)	0.4	0.2	-3.37	56.2*	82.3*
Cc1ccc(-c2nnc(-c3ccc(NC(=O)Cc4cccs4)cc3)o2)cc1	0.5	0.2	0.766	53.0*	83.5*
O=C(Nc1ccc(Cl)cc1)Nc1ccccc1C(=O)NCc1ccco1	0.9	0.5	-0.0614	5.7	53.1*
CCC1(C)N(O)C(C)(C)C(c2ccc(F)cc2)=[N+]1[O-] (stereo not drawn)	x	x	0.485	x	x
CCc1ccc(NC(=O)CCc2nc3cccnc3n2Cc2ccc(OC)cc2)cc1	0.6	0.6	-6.91*	43.1	38.9
C=CCn1c(=O)c2c(C)c(C)sc2n2c(Nc3ccccc3)nnc12	0.9	0.7	0.842	10.7	27.9
Cc1ccccc1OCc1nnc(SCC(=O)NCc2ccccc2)n1C	1	1.4	0.113	0.8	-41.3
COc1cc2c(cc1OC)CN(CC(=O)Nc1ccc(C#N)cc1)CC2	0.8	0.8	1.22	22.6	23.8
